Experimental data taken from PubChem BioAssay (NCATS).
Records with an inconclusive call do not appear. Entries that show only a call come without a potency. Active and inactive are the calls of the source. Calls come from the whole dose curve; as a rule, active = well fitted inhibition curve with a large enough effect; inconclusive = small, poorly fitted or top-dose-only effect, or effect the other way; inactive = flat fitted curve, though single readings scatter.

Molecular target: ATP-dependent 6-phosphofructokinase (Trypanosoma brucei brucei) (UniProt O15648)
Sequence (O15648 whole entry, looked up): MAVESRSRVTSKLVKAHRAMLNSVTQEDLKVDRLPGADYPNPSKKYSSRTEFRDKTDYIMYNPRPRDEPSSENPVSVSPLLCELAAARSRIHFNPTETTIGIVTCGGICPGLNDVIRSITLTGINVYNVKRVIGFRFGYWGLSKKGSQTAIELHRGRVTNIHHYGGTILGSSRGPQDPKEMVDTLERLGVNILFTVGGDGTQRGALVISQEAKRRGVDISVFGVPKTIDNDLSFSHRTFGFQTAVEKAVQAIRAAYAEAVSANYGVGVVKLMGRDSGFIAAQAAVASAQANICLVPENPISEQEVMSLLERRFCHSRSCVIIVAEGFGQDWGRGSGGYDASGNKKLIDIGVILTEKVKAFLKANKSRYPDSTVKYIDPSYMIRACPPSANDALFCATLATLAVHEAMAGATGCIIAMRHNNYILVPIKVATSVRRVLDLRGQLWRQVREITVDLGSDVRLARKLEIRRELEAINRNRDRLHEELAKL
Assay: qHTS Assay to Find Inhibitors of T. brucei phosphofructokinase: hit validation (AID 492961)
Conditions: T. brucei PFK, ADP-Glo luminescence; series mostly up to 51.4 µM
Procedure, shortened: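 Measures ADP output of PFK (1.25 nM) at 0.1 mM ATP, 0.5 mM F6P, pH 8.0 TEA buffer with 5 mM MgCl2. No-enzyme wells define full inhibition; uninhibited enzyme wells define zero.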
Potency is the fitted concentration of half-maximal effect.

Row | SMILES | Potency
1 | CCn1cc(C(=O)O)c(=O)c2cnc(N3CCNCC3)nc21 | inactive
2 | NCCNCCNCCN | inactive
3 | CCOc1ccc2ccccc2c1C(=O)N[C@@H]1C(=O)N2[C@@H]1SC(C)(C)[C@@H]2C(=O)O | inactive
4 | O=C(O)c1ccccc1-c1ccc(C(F)(F)F)cc1 | inactive
5 | Cc1ccc(C(C)C)cc2c(C)ccc1-2 | inactive
6 | Nc1nc2c(ncn2CCC(CO)CO)c(=O)[nH]1 | inactive
7 | CC(=O)CCC(=O)O | inactive
8 | O=S(=O)(O)c1cc(I)c(O)c2ncccc12 | 31.6 µM (active)
9 | Cn1cc[nH]c1=S | inactive
10 | O=C(Oc1ccccc1C(=O)O)c1ccccc1O | inactive
11 | Cc1ccc2nc(N)[nH]c(=O)c2c1Sc1ccncc1 | inactive
12 | CC(O)COc1ccccc1 (stereo not given) | inactive
13 | O=Cc1ccccc1C=O | inactive
14 | O=c1cc[nH]c(=S)[nH]1 | inactive
15 | Nc1ccc(S(=O)(=O)Nc2ccccc2)cc1 | inactive
16 | Nc1ccc(S(=O)(=O)Nc2ccc(Cl)nn2)cc1 | inactive
17 | [Cl][In]([Cl])[Cl] | inactive
18 | NC(=O)N/N=C/c1ccc([N+](=O)[O-])o1 | inactive
19 | O=C(CCCN1CCN(c2ccccn2)CC1)c1ccc(F)cc1 | inactive
20 | CN1CCC[C@@H]1Cc1c[nH]c2ccc(CCS(=O)(=O)c3ccccc3)cc12 | inactive
21 | O=c1[nH]c(=O)c2[nH]c(=O)[nH]c2[nH]1 | inactive
22 | NCCNCCNCCNCCN | inactive
23 | CCCCC(CC)COC(=O)c1ccccc1O (stereo not given) | inactive
24 | Oc1cn2c(n1)Nc1ccc(Cl)c(Cl)c1C2 | inactive
25 | NC(=O)NC(=O)Cc1ccccc1 | inactive
